From ChEMBL document CHEMBL3988442, “University of Dundee, Small-Polar-MMV Screening Library” (2021)

What was measured:
[1] = biological target: T1, Aspartate--tRNA(Asp/Asn) ligase (Mycobacterium tuberculosis (strain ATCC 25618 / H37Rv)) (UniProt P9WFW3); test: Assay for Asp RNA synthetase-1 from Mycobacterium tuberculosis; assay type: functional; design: scale not given: direction of the effect not stated beside the values; conditions: 30 µM; further: in the data most compounds retested in dose-response had high values
T1 sequence (whole entry): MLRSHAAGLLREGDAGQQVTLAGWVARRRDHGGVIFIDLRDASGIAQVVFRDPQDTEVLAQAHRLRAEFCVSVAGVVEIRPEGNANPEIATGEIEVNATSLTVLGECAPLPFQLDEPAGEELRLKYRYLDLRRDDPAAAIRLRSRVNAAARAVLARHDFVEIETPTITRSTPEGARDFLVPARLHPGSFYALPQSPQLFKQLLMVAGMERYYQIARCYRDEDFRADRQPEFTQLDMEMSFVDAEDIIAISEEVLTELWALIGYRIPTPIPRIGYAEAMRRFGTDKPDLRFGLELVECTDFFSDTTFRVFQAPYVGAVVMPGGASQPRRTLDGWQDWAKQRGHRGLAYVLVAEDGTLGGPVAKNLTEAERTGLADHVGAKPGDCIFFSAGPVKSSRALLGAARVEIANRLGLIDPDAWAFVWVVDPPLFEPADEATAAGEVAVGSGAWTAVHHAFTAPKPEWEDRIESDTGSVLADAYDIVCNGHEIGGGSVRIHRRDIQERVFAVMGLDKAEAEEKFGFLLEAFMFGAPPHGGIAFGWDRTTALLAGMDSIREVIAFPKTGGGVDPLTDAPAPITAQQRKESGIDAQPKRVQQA

[2] = biological target: Shiga toxin 2 (Escherichia coli O157:H7) (UniProt P09385+P09386); test: E. coli 0.157:H7 Shiga Toxin SOP - stx2 screening assay; assay type: functional; design: scale not given: direction of the effect not stated beside the values; conditions: 30 µM

Row | Compound | Percent Effect [1] [%] | Percent Effect [2] [%]
1 | Fc1cnc(N2CCn3cc(CNc4ccccn4)nc3C2)nc1 | 1.02 | -67.4
2 | Cc1ccc(-c2nc(CNC3CCc4ncnn4C3)co2)c(C)c1 (stereo unspecified) | -9.8 | -22
3 | c1ccc(OCCCNCCn2cccn2)cc1 | -1.5 | -44.6
4 | O=C(c1ccc(Cl)o1)N1CCCN(Cc2cscn2)CC1 | -7.87 | 6.75
5 | Cc1cnc(CNc2c(F)cccc2-n2cccn2)o1 | -2.01 | -27.4
6 | Cc1nn(C)c(C)c1CNC1CCOc2ccccc21 (stereo unspecified) | -0.466 | 8.07
7 | Cc1nc(CN2C(=O)CCC23CCN(c2ncccn2)CC3)cs1 | 4.19 | -30.4
8 | NC(=O)C(CNC(=O)Cc1ccc(F)cc1)Cc1ccc(F)cc1 (stereo unspecified) | -1.56 | -30.7
9 | CN(CC(=O)Nc1ccc(Br)cn1)C(=O)Cc1ccc(O)cc1 | -5.92 | 17.8
10 | CNS(=O)(=O)c1ccc(C(=O)NC2CCOc3ccccc32)o1 (stereo unspecified) | -4.13 | 5.97
11 | CN(CCN1CCCCCC1)C(=O)c1cc(CN2CCC(O)CC2)on1 | 5.29 | -37.1
12 | Cc1nc(CN2CCC3(CC2)NC(=O)CC3c2ccccc2)cs1 (stereo unspecified) | -5.35 | 7.78
13 | O=C(CN1CCCCC1Cn1cncn1)NCCc1ccc(F)cc1 (stereo unspecified) | 3.25 | -5.15
14 | O=S(=O)(NCC1(O)CCOc2ccccc21)c1ccc(Br)s1 (stereo unspecified) | 3.31 | 17.9
15 | CCN(C(=O)CCCOc1ccccc1F)c1ccncc1 | -2.34 | 1.08
16 | O=C(O)c1coc(COc2cccc(F)c2)n1 | -2.21 | -2.73
17 | CN(C)CC(=O)N1CCC2(CC1)CN(c1ccsc1)C(=O)CO2 | 5.4 | -4
18 | COC(=O)c1cccn1C1CCN(Cc2ccccc2)CC1 | 0.995 | -6.65
19 | CC(NC(=O)CSCC#N)c1cccc(NC(=O)c2ccccc2)c1 (stereo unspecified) | 1.91 | 6.38
20 | CN(Cc1cnn(C)c1)C(=O)NC1CCS(=O)(=O)C1 (stereo unspecified) | -2.67 | 14.6
21 | O=C(CN1CCCC(c2ccc(C(=O)O)cc2)C1)NC1CC1 (stereo unspecified) | -1.07 | 6.8
22 | O=C(c1ccncc1)N1CCC2(CC1)CC(Oc1cccnc1)CO2 (stereo unspecified) | 4.1 | 12.2
23 | CC(=O)c1cc(CN2C[C@H]3CC[C@@H]2CN(S(=O)(=O)N(C)C)C3)cs1 | -1.45 | -57.1
24 | Cc1cc(C)c2nc(CN3CCCC(c4cc[nH]n4)C3)cc(O)c2c1 (stereo unspecified) | 4.05 | 0.0646
25 | O=C(CN1CCCC1Cn1cncn1)Nc1cccnc1 (stereo unspecified) | 1.28 | 9.88
26 | CC(C)Nc1nc(N2CCOCC2)nc2c1CN(Cc1ccoc1)CC2 | -5.4 | 4.99

Row | Compound | Percent Effect [1] [%] | Percent Effect [2] [%]
27 | COc1ccccc1N1CCC(CNCc2cccc(C#N)c2)C1 (stereo unspecified) | 13.3 | 2
28 | Nc1cc2c(nn1)CCN(C(=O)CC1CCCC1)C2 | -1.69 | 2.23
29 | CC(C)c1nc2n(n1)CC(NCc1nnnn1C1CC1)CC2 (stereo unspecified) | 1.55 | 8.39
30 | O=S(=O)(NCc1ccccc1Cn1cncn1)C1CCCC1 | 1.56 | -9.86
31 | COCCCC1(CO)CCCN(CCc2ccccc2)C1 (stereo unspecified) | -0.201 | -15.6
32 | Oc1nc(N2CCOCC2)nc2c1CCN(Cc1cccnc1)CC2 | 0.849 | -13.5
33 | CCC1(CO)CCCN(c2ncccc2C#N)C1 (stereo unspecified) | -1.73 | -8.75
34 | Cc1ncsc1C(=O)NC1CCN(CCC(N)=O)CC1 | -2.4 | 13.9
35 | CN(C)c1cc2c(nn1)CCN(C(=O)C1CCc3ccccc31)C2 (stereo unspecified) | 5.85 | 5.96
36 | CC(=O)N(C)CC(=O)Nc1cccc(N2CCN(CC3CC3)CC2)c1 | 7.12 | -14.8
37 | CC(NC(=O)NCCn1ccnc1)c1ccc2c(c1)NC(=O)CO2 (stereo unspecified) | 0.942 | 5.67
38 | COC(=O)c1cccn1C1CCN(C(=O)c2cc(F)ccc2F)CC1 | 1.88 | 19.6
39 | CCc1ccc(S(=O)(=O)Nc2cc(C(=O)O)c(F)cc2F)s1 | -4.19 | -16.1
40 | CCCC(C)C(=O)N1CCC(n2cccc2C(=O)OC)CC1 (stereo unspecified) | 0.787 | -16.1
41 | Cc1cnn(CC2CN(CC(=O)NCc3ccccn3)CCO2)c1 (stereo unspecified) | -8.24 | -5.07
42 | CCc1nnsc1C(=O)N1CCOC(c2nc(C)n[nH]2)C1 (stereo unspecified) | -2.08 | -18.3
43 | COc1c(C)cnc(CN2CCC(C(=O)N(C)C)CC2)c1C | -0.91 | 10.2
44 | CC(=O)NCC(=O)N1Cc2nccn2CC(Cn2cccn2)C1 (stereo unspecified) | -1.48 | 0.581
45 | O=C(CCc1cscn1)N1CCCC(n2ccnc2)C1 (stereo unspecified) | -3.19 | -12.2
46 | Cc1cnn(CC2CCCN2c2nn3cc(C)nc3s2)c1 (stereo unspecified) | -9.79 | -13.5
47 | CNC(=O)c1ccc(OC2CCN(S(C)(=O)=O)CC2)c(Cl)c1 | -0.864 | -64.7
48 | O=C(COc1ccc(C(F)(F)F)cc1)NS(=O)(=O)c1cccnc1 | 6.95 | 15
49 | COc1cccc(CCC(=O)N2CCCC(n3cc(C)cn3)C2)c1 (stereo unspecified) | -3.33 | 10.7
50 | Cc1nc(C)c(C(=O)NCCNC(=O)Cc2ccccc2)s1 | -1.6 | 11.1
51 | Cc1cc(C(=O)N2CCCC(n3cncn3)C2)c(C)n1C1CC1 (stereo unspecified) | -2.4 | 9.3
52 | CNC(=O)CCCNCc1c(C(C)C)nn(C)c1N(C)C | 1.04 | 3.71

Row | Compound | Percent Effect [1] [%] | Percent Effect [2] [%]
53 | Fc1ccc(-c2n[nH]cc2-c2ccnc(NCCN3CCCC3)n2)cc1 | 8.63 | -50.2
54 | Cc1cccc(-c2noc(CN3CCCC(Cn4cncn4)C3)n2)c1 (stereo unspecified) | -2.23 | -1.3
55 | CN(C(=O)C1CCCCC1)[C@@H]1CCC[C@@H](N2CCOCC2)[C@@H]1O | 0.61 | -11.6
56 | Cn1nc(C(=O)N2CCCCC2c2nc3cc(F)ccc3[nH]2)ccc1=O (stereo unspecified) | -2.79 | -1.06
57 | COc1cc(C(=O)NS(=O)(=O)c2cccc(C#N)c2)ccc1C | -2.04 | -1.16
58 | CN(Cc1ccccc1)CC(O)Cn1cnc2ccsc2c1=O (stereo unspecified) | -1.75 | -2.3
59 | COCCN1CCCN(C(=O)NC(C)Cn2cccn2)CC1 (stereo unspecified) | 1.3 | -9.78
60 | CS(=O)(=O)N1CC[C@H]2[C@H](C[C@@H](Cn3cncn3)N2CC2CC2)C1 | 10.1 | -8.81
61 | Cn1cc(CN(Cc2ccccc2)CC(O)c2cccs2)cn1 (stereo unspecified) | 0.353 | 9.88
62 | COc1cc(CNCc2c(C)nn(C)c2N(C)C)ccn1 | 3.75 | 13
63 | COC(=O)C(c1cc(F)ccc1F)N(C)C(=O)c1csnn1 (stereo unspecified) | 3.92 | -19.1
64 | CC(=O)NCCN1CCC(c2cccs2)CC1 | -5.78 | 1.86
65 | COc1ccc(C2C3=C(COC3=O)Nc3[nH]nc(C)c32)cc1OC (stereo unspecified) | -2.61 | -21.4
66 | O=C(CSc1ccccc1Cl)NS(=O)(=O)c1ccc2c(c1)OCCO2 | -8.39 | -0.0514
67 | CS(=O)(=O)NCc1cc2n(n1)CCCN(Cc1cccc(C#N)c1)C2 | 0.342 | 18.6
68 | Cc1ccc(CNC(=O)N2CCCCC2CCNS(C)(=O)=O)cc1 (stereo unspecified) | 1.04 | 6.21
69 | COc1cc(CNC2CCc3nc(C)nn3C2)cc2c1OCCO2 (stereo unspecified) | -2.19 | -2.67
70 | Cc1cc(CN2CCCC2Cn2cncn2)no1 (stereo unspecified) | -4.72 | -0.0947
71 | COc1ccnc(N2CCN(C(=O)c3cnn(C)c3C3CC3)CC2)n1 | -3.2 | 11.7
72 | CCn1cc(NC(=O)C2CCN(Cc3ccccc3C#N)CC2)cn1 | 1.7 | -53.9
73 | Cn1c(C2CC2)nc2c1CCN(CCOc1ccc(C#N)cc1)C2 | 3.25 | -7.77
74 | Cc1cc(C)n(CC2CCCN2C(=O)CCCNc2ncccn2)n1 (stereo unspecified) | -2.92 | 26.1
75 | COc1cc2cc(C(=O)N[C@@H](C)C(=O)O)n(C)c2c(OC)c1OC | -3.11 | -30.8
76 | CC(C)(C)C(=O)N1C[C@H](c2ccsc2)[C@H]2CN(Cc3cccs3)CC[C@H]21 | -0.28 | -20.2
77 | Cc1cc(C)c(CNC(=O)NCC(c2ccccc2)N(C)C)c(=O)[nH]1 (stereo unspecified) | 4.47 | 23.9
78 | N#Cc1ccccc1CN1CCCCC1Cn1cncn1 (stereo unspecified) | 0.359 | 25

Row | Compound | Percent Effect [1] [%] | Percent Effect [2] [%]
79 | Cn1nc(C(=O)NCc2ccccn2)c2c1CCS(=O)(=O)C2 | -0.726 | -22.4
80 | COc1cccc(CNc2cnn(C)c(=O)c2Cl)c1 | -6.1 | 11.4
81 | Cc1cccc(CN2CCc3nnc(CO)n3CC2)n1 | 0.728 | -10.4
82 | c1ncn(CC2CCCN(Cc3nc(C4CC4)no3)C2)n1 (stereo unspecified) | -2.51 | -1.62
83 | Cc1ccc(CN2CCc3ncc(CNS(C)(=O)=O)n3CC2)o1 | 1 | -24.4
84 | O=C1CN(Cc2nnc(-c3ccc(Br)cc3)o2)CCN1 | -0.167 | -95.1
85 | CC(=O)Nc1ccc(-n2ccc3nc(N4CCCC4)ncc3c2=O)cc1 | 4.09 | -9.95
86 | CC(O)CN1CCC(CNCc2cccc(OC(C)C)c2)CC1 (stereo unspecified) | 3.21 | -10.6
87 | Cc1cnn(C2CCCN(C(=O)c3ccnc(N(C)C)c3)C2)c1 (stereo unspecified) | -5.57 | -16.8
88 | CCN(c1ccc(C(=O)NCCCN2CCCC2)cc1)S(=O)(=O)CC | 2.52 | -46.4
89 | CN(CCn1cccn1)S(=O)(=O)N1CCCC1c1ccco1 (stereo unspecified) | 4.31 | 20.4
90 | Cc1nccc(-c2cccc(NCC(=O)N3CCNC3=O)c2)n1 | 2.42 | 8.66
91 | CS(=O)(=O)N1Cc2ccccc2C2(CCN(C(=O)c3ccno3)CC2)C1 | 1.46 | -6.76
92 | Cc1nc(C)n(CC2CN(Cc3cccc4c3OCCO4)CCO2)n1 (stereo unspecified) | -4.36 | 23.8
93 | CCCn1ccc(C(=O)N2CCC(C)CC2)n1 | 3.36 | -27.6
94 | CC(NC(=O)NCCCc1n[nH]c(N)c1C#N)c1ccccc1 (stereo unspecified) | 1.03 | -17.6
95 | Cc1cccc(CN2CCc3c(nc(N4CCCCC4C)[nH]c3=O)C2)n1 (stereo unspecified) | -1.15 | 21.7
96 | CC(=O)N1CCCN(C(=O)c2oc(Br)cc2C)CC1 | -0.167 | -13.6
97 | Cc1cc(C)n(CC2CCCN2CCS(=O)(=O)c2ccccc2)n1 (stereo unspecified) | -0.833 | -9.51
98 | COc1ccc(NC(=O)N2CCCC2c2ccco2)cc1OC (stereo unspecified) | 1.24 | -11.9
99 | CN1CCCC(c2cccc(Cc3ccccc3Cl)n2)C1 (stereo unspecified) | -5.43 | 6.38
100 | CO[C@H]1CCN(Cc2cnn(C)c2)[C@@H]2CN(Cc3cccnc3)C[C@H]12 | 3.14 | -40.9
101 | O=C(O)c1cc2c(nc1O)CC(c1cccs1)CC2=O (stereo unspecified) | 2.79 | -19.6
102 | CCOC(=O)c1sc(NC(=O)CN(C)S(C)(=O)=O)c(C#N)c1C | -4.94 | 2.91
103 | O=C(c1ccc(Cl)o1)N1CCCC(c2cc(C(F)(F)F)[nH]n2)C1 (stereo unspecified) | 3.23 | 38.7
